# Compound activity (PubChem BioAssay)
# In the library only some 6.5% were active in any assay of this set; here they are far more common.
# MARV entry inh – qHTS for inhibitors of binding or entry into cells for Marburg Virus; Marburg virus pseudotyped entry inhibition, cell reporter; Potency, µM (top dose mostly 37.8 µM), inactives show at the highest dose activity change, negative = inhibition, actives largely listed as inhibitors; actives 1.8% (n = 300,000); AID 540276, 2011; calls by dose curve; tested in HEK293 cells; also: potency is read from the fitted curve at half-maximal effect
# Vaccinia mCherry – qHTS for Stage-Specific Inhibitors of Vaccinia Orthopoxvirus: mCherry Reporter Primary qHTS. Vaccinia virus mCherry reporter infection, fluorescence. Potency, µM (highest dose often 36.5 µM), without a hit: top-dose activity change, negative = inhibition, most hits filed as inhibitors. actives 0.63% (n = 310,000); calls by dose curve; tested in A549 cells; also: potency is read from the fitted curve at half-maximal effect; nearly all actives have a fitted effect of over 35% in size
# FMDV antiviral – High Throughput Screening for Foot and Mouth Disease Virus Antivirals; FMDV antiviral cell-based qHTS; Potency, µM (top dose mostly 57.9 µM), for inactives: at the highest dose activity change, negative = inhibition, most hits filed as inhibitors; actives 1.2% (n = 410,000); AID 1159524, 2015; calls by dose curve; tested in HEK293T cells; also: read-out not given here; potency is read from the fitted curve at half-maximal effect; nearly all actives have a fitted effect of over 45% in size
# Lassa entry inh – qHTS for Inhibitors of binding or entry into cells for Lassa Virus; Lassa virus pseudotype entry inhibition, cell reporter; actives 1.2% (n = 300,000); Potency, µM (highest dose often 37.9 µM), for inactives: at the top dose activity change, negative = inhibition, usual class: inhibitors; AID 540256, 2011; calls by dose curve; tested in HEK293 cells; also: potency is read from the fitted curve at half-maximal effect; nearly all actives have a fitted effect of over 50% in size
# HCMV inh – qHTS Assay for inhibitors of the human cytomegalovirus (HCMV). AID 1259415, 2018. actives 4.5% (n = 410,000). HFF cells, HCMV-luciferase reporter, 72 h; stronger effect = lower value. activity change, negative = inhibition, % at 57.5 µM; in the data active = activity change below about -60%; inconclusive = no clear call, values can overlap the other calls; inactive = above about -39%
#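 HFF cells seeded 16 h at 37C, treated with compounds, infected with luciferase-reporter HCMV at MOI 1 PFU/cell; luciferase read at 72 h post infection, normalized to buffer-only and Salinomycin controls.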
# VACV Venus inh – qHTS for Stage-Specific Inhibitors of Vaccinia Orthopoxvirus: Venus Reporter Primary qHTS | Potency, µM (titrated, usually from 36.5 µM), for the others: at the top dose activity change, negative = inhibition, most hits filed as inhibitors | AID 720580, 2013 | actives 0.46% (n = 330,000) | Vaccinia virus Venus reporter expression, fluorescence; calls by dose curve; tested in A549 cells; also: potency is read from the fitted curve at half-maximal effect; nearly all actives have a fitted effect of over 30% in size
# The depositor's hits bear a star; i = inactive; ? = inconclusive; · = no result given; + = active, no number; ! = not confirmed by another sample; [ ] = remark or other dose. % is scaled to controls: 0 for no effect and ±100 for the full control effect.
SMILES,MARV entry inh,Vaccinia mCherry,FMDV antiviral,Lassa entry inh,HCMV inh,VACV Venus inh
CCOc1ccc(-c2onc(C(F)(F)F)c2-c2cscn2)c(O)c1,2.2%,·,?,-3.4%,-31.6,·
CCOC(=O)[C@]12CCCC=C1N(Cc1cccc3ccccc13)C(=O)[C@H](CC(=O)N1CCCCC1)C2,·,-7.8%,-7.4%,·,-7.4,-2.9%
COC(=O)c1cc2sccc2n1Cc1ccc(F)cc1,·,-11.9%,-20.1%,-4.0%[46.1 µM],?,-15.0%
Cc1ccn(CC(=O)N2CCCC(N3CCN(c4cccc(C(F)(F)F)c4)CC3)C2)n1 (stereo not given),·,-17.7%,-17.9%,·,35.4,-14.5%
COCc1c(C(=O)OCC(=O)N(C)C2CCS(=O)(=O)C2)oc2ccccc12 (stereo not given),·,·,-11.5%,·,25.5,·
CCCCCn1c(=O)[nH]c2cc(C(=O)N3CCN(Cc4ccc5c(c4)OCO5)CC3)ccc2c1=O,?,-14.6%,?,?,-76.3*,?
Cc1ccccc1C(=O)N1[C@@H](C(C)C)COc2cc(Br)ccc2S1(=O)=O,9.95µM*,-15.4%,39.8µM*,·,-9.7,-9.6%
COc1ccc([C@]23Cc4cc(C#N)ccc4C(O2)c2c(cc(-c4ccccc4)oc2=O)O3)cc1,7.0%[14.2 µM],·,·,·,·,·
CN(Cc1ccccc1)C(=O)Nc1c(Cl)cccc1Cl,·,4.7%,2.4%,·,78.9,3.4%
Cc1ccc(OCC(=O)Nc2cccc(C(=O)OCc3cc(=O)n4nc(C)sc4n3)c2)cc1,·,-6.5%[7.34 µM],12.6µM*,?,4.0,-4.6%[7.34 µM]
Cc1occc1C(=O)Nc1cccc(-c2nc(CNC(=O)c3cccc(C#CC(C)(C)O)c3)c(C)o2)c1,·,?,20µM*,·,·,?
Cc1ccc(C(=O)[C@H]2[C@H](c3cccs3)NC(=O)N[C@]2(O)C(F)(F)F)cc1,-26.3%,·,·,·,·,·
CC(=O)Nc1ccc(Nc2nc(-c3sc(NC(C)=O)nc3C)cs2)cc1,3.16µM*,-23.8%,-19.5%,?,-27.2,-19.8%
Cc1cc(C)c(S(=O)(=O)N[C@H]2CC[C@@]34CCCN3C(=O)CCC[C@H]4[C@H]2Cc2ccccc2)c(C)c1,·,·,·,·,-21.9,·
O=S(=O)(Nc1cccc2cccnc12)c1ccccc1,?,10µM*,?,?,-100.9*,12.6µM*
CCC(NC(=S)NCc1ccc(F)cc1)c1ccc(C)cc1 (stereo not given),10µM*,-24.3%,2.7%,?,-34.8,-7.6%
CC(=O)OC[C@H]1O[C@H](C#Cc2ccccc2)C=C[C@H]1O,-3.2%[14.2 µM],·,·,·,·,·
Cc1cc(C)n(CC(=O)NNC(=O)CCCOc2ccc(Cl)cc2C)n1,-5.2%,-23.5%,-21.1%,11.2%,-61.2*,-20.7%
Cn1cnnc1SCC(=O)c1cc2ccccc2o1,·,·,14.5%,·,?,·
COc1ccc(NC(=O)c2oc3ccc(S(=O)(=O)N4CCC5(CC4)OCCO5)cc3c2C)cc1,20.6µM*!,·,12.6µM*,?,-17.4,·
CO[C@@]12[C@H](COC(N)=O)C3=C(C(=O)C(C)=C(N)C3=O)N1C[C@@H]1N[C@@H]12,·,?,-13.0%,·,24.3,?
O=S1(=O)CCOC[C@H](c2ccccc2)N1Cc1ccc(F)cc1,·,-25.6%,·,·,·,-21.1%
O=C(Nc1ccc(Cl)cc1)c1cc2c(cc1O)[nH]c1ccccc12,7.94µM*,?,?,?,-81.2*,?
COc1cc(/C=C(/NC(=O)c2ccccc2)C(=O)Nc2ccccc2)c([N+](=O)[O-])cc1OC,2.6%,i,-15.4%,8.2%,29.4,-11.9%
CCCN1CCN(c2ncnc3sc(C(=O)Nc4ccc(N(CC)CC)cc4C)c(C)c23)CC1,·,-14.4%,?,?,-24.7,-9.7%
COc1cccc(Nc2nc(-c3sc(NC(=O)CC(C)C)nc3C)cs2)c1,·,?,-24.2%,·,24.2,?
